High-throughput results deposited in PubChem BioAssay by Sanford-Burnham Center for Chemical Genomics.
In the library only some 28% were active in any assay of this set; here they are far more common.
CYP2C9 act: human CYP2C9 activators, primary screen, biochemical, luminescence. Cytochrome P450 2C9 (Homo sapiens), P11712. recombinant CYP2C9, luciferin-H conversion; hits give high values; factor 1 = untreated enzyme, 0 = blocked. activation factor at 5 µM. hit rate 1.4% among 96,000. AID 1024, 2008;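 active = activation factor of 2 or more for CYP2C9 at a 5 µM dose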;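 note: 0 = sulfaphenazole-blocked wells and 1 = vehicle-only wells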
CYP2C19 activ: human CYP2C19 activators, primary screen, biochemical, luminescence. 96,000 tested, under 10 active. Cytochrome P450 2C19 (Homo sapiens), P33261. activation factor at 5 µM. AID 1025, 2008. recombinant CYP2C19, luciferin-H EGE luminescence; hits give high values; 0 = fully inhibited enzyme, 1 = untreated enzyme;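 active = activation factor of at least 2 at 5 µM in the primary screen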;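 note: 0 = wells with 2.5 mM tranylcypromine and 1 = vehicle-only wells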
CYP2C19 inh: blockers of cytochrome P450 2C19 activity – biochemical, luminescence, ADME assay, primary screen. inhibition, % at 5 µM. AID 778, 2007. P33261. hit rate 21% among 96,000. CYP2C19 Supersomes, luciferin-H EGE luminescence, 30 min;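 active = CYP2C19 inhibition above a set limit at 5 µM in the primary screen, cut at about 50% in these data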;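 note: plate controls were negative control wells for no effect and 2.5 mM tranylcypromine positive control for full effect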
PTK2B oligo ant: antagonists of Pyk2 self-association, primary screen, Q293 cells, FERM NanoBiT luminescence, HTS | Protein-tyrosine kinase 2-beta (Homo sapiens), Q14289 | hits give low values | z-score (the deposit names both 25 µM and 10 µM) | hit rate 0.83% among 99,000;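 active = Z-score of -3 or lower, scaled per plate to the spread of control and sample wells; inactive = z-score above -3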;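 note: negative z-score means lost luminescence so less FERM oligomerization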
Target sequence (Q14289 whole entry, looked up): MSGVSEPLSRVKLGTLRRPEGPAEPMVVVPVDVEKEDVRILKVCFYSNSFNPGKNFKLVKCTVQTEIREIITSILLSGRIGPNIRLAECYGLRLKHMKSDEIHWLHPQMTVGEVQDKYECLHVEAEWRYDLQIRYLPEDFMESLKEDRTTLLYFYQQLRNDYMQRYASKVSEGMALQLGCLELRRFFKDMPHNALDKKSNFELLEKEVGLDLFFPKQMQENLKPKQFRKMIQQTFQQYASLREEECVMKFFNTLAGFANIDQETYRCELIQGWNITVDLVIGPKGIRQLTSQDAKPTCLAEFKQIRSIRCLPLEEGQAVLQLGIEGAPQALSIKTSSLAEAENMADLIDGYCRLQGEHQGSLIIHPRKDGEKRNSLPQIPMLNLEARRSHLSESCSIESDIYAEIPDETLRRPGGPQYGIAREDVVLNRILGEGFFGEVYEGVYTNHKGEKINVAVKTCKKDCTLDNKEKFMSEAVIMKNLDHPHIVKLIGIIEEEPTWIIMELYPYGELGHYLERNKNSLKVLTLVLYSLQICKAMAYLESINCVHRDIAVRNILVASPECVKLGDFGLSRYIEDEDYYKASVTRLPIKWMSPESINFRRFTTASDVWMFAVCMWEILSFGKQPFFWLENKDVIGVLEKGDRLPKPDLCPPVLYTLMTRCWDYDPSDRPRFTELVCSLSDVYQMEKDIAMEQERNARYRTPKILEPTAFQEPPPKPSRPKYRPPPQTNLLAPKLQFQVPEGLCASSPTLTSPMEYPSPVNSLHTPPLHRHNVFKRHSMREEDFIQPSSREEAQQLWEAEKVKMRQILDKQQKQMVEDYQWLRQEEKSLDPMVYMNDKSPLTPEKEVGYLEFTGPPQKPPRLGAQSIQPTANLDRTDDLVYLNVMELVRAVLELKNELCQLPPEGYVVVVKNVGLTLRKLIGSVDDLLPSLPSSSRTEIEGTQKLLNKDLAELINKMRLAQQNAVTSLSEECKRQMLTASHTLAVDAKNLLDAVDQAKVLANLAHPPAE
CYP2C9 inh: blockers of cytochrome P450 2C9 activity – biochemical, luminescence, ADME assay, primary screen; P11712; CYP2C9 Supersomes, luciferin-H conversion; inhibition, % at 5 µM; hit rate 20% among 96,000; AID 777, 2007;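 active = blocking of liver enzyme CYP2C9 beyond about 50% at 5 µM, limit read from the data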
* marks the source's active call; other numbers are inactive results; . = no result shown.

SMILES	CYP2C9 act	CYP2C19 activ	CYP2C19 inh	PTK2B oligo ant	CYP2C9 inh
Cc1ccc(-c2nn(C)c(=O)c3ccccc23)cc1CNS(C)(=O)=O	2.3*	0.9	6	1.2	-135
CCOC(=O)C(CCCOc1cccc(OC)c1)C(=O)OCC	0.2	0.1	90*	-0.44	82*
COc1ccc(CCNC2=C(Cl)C(=O)N(CCc3ccccc3)C2=O)cc1OC	0.4	0.4	60*	0.49	58*
C=CCn1c(SCC(=O)c2cccs2)nc2sc(CC)cc2c1=O	0.7	1	-2	-3.2*	25
O=C1OC(c2cccs2)=N/C1=C\c1ccc(-c2ccccc2Cl)o1	1	1	3	0.1	-3
COc1cc(C)c(Cl)cc1S(=O)(=O)NCc1ccncc1	0.5	0	98*	.	50*
COc1ccc(Cl)cc1NC(=O)Nc1cccc([N+](=O)[O-])c1C	1	0.9	10	-1.2	3
CC(C)N(C(=O)CN1C(=O)NC2(CCCCCC2)C1=O)C(C)C	1.1	1.1	-6	1.8	-10
COCCCn1c(Cc2csc(Nc3cccc(Cl)c3)n2)nnc1SCC(=O)OC	0.2	0.1	87*	0.73	80*
COc1ccc(OCc2nnc3n2N=C(c2ccc(Br)cc2)CS3)cc1	0.6	1.1	-10	.	37
Cc1cc(=O)oc2cc(OCC(=O)NCc3ccncc3)ccc12	0.1	0.3	65*	0.69	91*
CC(C)CC(OC(=O)c1cccs1)C(=O)NCC1CCCO1 (stereo not drawn)	0.2	0.4	58*	0.1	84*
CC1(C)Cc2c(sc3nc4n(c(=N)c23)CCC4)CO1	1	1.2	-19	0.1	-4
Cn1c(SCc2ccc(Br)cc2)nnc1-c1cccs1	0.2	0	97*	-1.7	76*
CCOC(=O)c1cc2nc(-c3ccco3)cc(C(F)(F)F)n2n1	.	.	.	-0.6	.
O=C(CSc1nnc(COc2ccccc2)n1Cc1ccco1)c1ccc(F)cc1	0.8	0.9	7	0.21	25
Cc1cccc(NC(c2ccc(O)cc2)c2ccc3ccc(C)nc3c2O)n1 (stereo not drawn)	2*	0.6	42	-0.68	-99
COc1ccc(N/C(C)=C2/C(=O)C(=O)N(CCO)C2c2ccc(Br)cc2)cc1 (stereo not drawn)	0.5	0.4	60*	-0.38	52*
COc1cccc(NS(=O)(=O)c2c(C)cc(C)cc2C)c1	0.4	0	100*	-0.47	58*
CC1CC(C)CN(C(=O)C2CCCN(S(=O)(=O)c3cccc4nonc34)C2)C1 (stereo not drawn)	0.2	0.5	46	1.5	76*
Cc1ccc[n+](CC(=O)Nc2cc(C(F)(F)F)ccc2Cl)c1	1.1	0.9	15	0.8	-10
COc1ccc2nc3c(cc2c1)c(NC(=O)C1CCCO1)nn3CC(C)C (stereo not drawn)	0.3	0.5	48	-1.4	66*
NC(=O)C1CCCN(C(=O)NC2CCCCC2)C1 (stereo not drawn)	0.9	1.1	-8	0.68	13
COc1cc(OC)cc(C(=O)NC(=S)NCc2ccco2)c1	0.7	1.1	-5	0.26	33
Cc1csc(NC(=O)CSc2nnc(-c3ccc(S(=O)(=O)N4CCCC4)cc3)o2)n1	0.4	0.7	31	0.06	61*
SMILES	CYP2C9 act	CYP2C19 activ	CYP2C19 inh	PTK2B oligo ant	CYP2C9 inh
CC(=O)NCCn1c(SCC(=O)NCCC2=CCCCC2)nc2ccccc2c1=O	0.8	0.7	31	-0.34	20
CCOc1cccc(/C(O)=C2/C(=O)C(=O)N(CCOC)C2c2ccco2)c1 (stereo not drawn)	0.9	1.1	-6	0.08	11
O=C(CCNc1cccc(Cl)c1)c1ccco1	0.6	0.2	85*	0.01	36
CC(C)(C)C(=O)Nc1ccnc(-c2cccnc2)n1	0.4	0.2	83*	.	59*
Cn1nnc2cc(C(=O)NCc3ccc4c(c3)OCO4)ccc21	0.8	0.5	52*	0.64	25
CS(=O)(=O)N(CC(=O)N1CCN(c2ccccc2F)CC1)c1cc(C(F)(F)F)ccc1Cl	1.8	0.7	29	0.3	-76
CC(C)N1CC(O)=C(c2nc3ccccc3[nH]2)C1=N	1	0.5	54*	0.12	-2
CCOC(=O)C(NC(C)=O)(N1CCc2ccccc2C1)C(F)(F)F (stereo not drawn)	0.1	0.3	75*	0.57	92*
CCCCSc1nnc([C@H](C)NC(=O)OC(C)(C)C)o1	0.7	0.2	75*	-0.25	33
COCCN(CC(=O)Nc1ccc(F)cc1)S(=O)(=O)c1ccc(S(=O)(=O)N2CCCC2)cc1	0.4	1	4	0.62	62*
Cc1cc(C)c(NC(=O)C2CCN(c3cnccn3)CC2)c(C)c1	.	.	.	0.22	.
OCCN(CCO)Cc1ccc(Br)cc1	1	0.8	19	0.2	0
COC(=O)C(CCSC)NC(=O)Cn1ncc2c(=O)oc3ccccc3c21 (stereo not drawn)	0.7	1	2	.	33
O=C(CN(CCc1ccccc1)C(=O)CNS(=O)(=O)c1ccccc1)NCC1CCCO1 (stereo not drawn)	1.1	0.9	9	0.37	-7
COC(=O)c1sc(=S)sc1C(=O)OC	0.8	0.5	52*	0.18	24
CCCCNC(=O)NS(=O)(=O)c1ccc(C(=O)OC(C)C)o1	0.3	0.9	5	-0.02	69*
O=C(O)C1CCC(=O)N(C2CCCCC2)C1c1ccccc1 (stereo not drawn)	.	.	.	1.1	.
CCN(C(=O)CN1CCN(c2ccc(OC)cc2)CC1)c1c(N)n(Cc2ccccc2)c(=O)[nH]c1=O	1	1.2	-16	0.09	-5
CN(CC(=O)Nc1nc2ccccc2s1)S(=O)(=O)c1ccccc1	0.6	0.5	52*	-1.2	44
C=CCSc1nc2c(cc1C#N)CCC2	0.9	0.6	40	1.2	9
CCOc1cc(NC(=O)c2ccco2)c(OCC)cc1NC(=O)CCC(=O)NCc1cccnc1	0.6	1.1	-9	0.7	36
COc1ccc(-c2nnc(SCC(=O)c3[nH]c(C)c(C(C)=O)c3C)o2)cc1	0.6	0.4	63*	1.1	36
CCn1c(=O)c2cc(C(=O)N3CCOCC3)sc2c2ccccc21	1.4	0.8	22	.	-44
CCn1c(Cc2ccccc2)nnc1SCC(=O)Nc1ccc2c(c1)OCCO2	0.4	0.3	68*	-0.2	58*
